Consider eight molecules from PubChem BioAssay (NCI).

Molecules are shown by their SMILES. About 83,000 compounds went through this panel and 20% of them were active in at least one assay; those are over-represented in the sample as a whole.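 How to read the values: 0–100, growth inhibition (40 = 60% inhibited); 0, no net growth; -100 to 0, cell death (-40 = 40% of starting cells died; -100 = all dead).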 Values without a mark were called inactive. The source made the active and inactive calls. Rule for the calls: active = growth percent below 10; inactive = the rest.

Holding throughout (assay): NCI-60 one-dose screen, 48 h (100 = growth as untreated, 0 = no growth, -100 = all killed)
The test system of one assay is K-562 leukemia. As to conditions: 10 µM unless noted.
For the next assay, the system named is MALME-3M melanoma. Conditions: 10 µM unless noted.
The test system of another assay is MDA-MB-231 breast. Conditions: 10 µM unless noted.
Another assay deals with RXF 393 renal. As to conditions: 10 µM unless noted.
The test system of a further assay is SF-268 CNS. As to conditions: 10 µM unless noted.
The next assay deals with SF-295 CNS. Conditions: 10 µM unless noted.
The test system of a further assay is SF-539 CNS. As to conditions: 10 µM unless noted.
In another assay the test system is UACC-257 melanoma. Conditions: 10 µM unless noted.
Another assay relates to M14 melanoma. As to conditions: 10 µM unless noted.
For another assay, the system named is HCT-15 colon. Conditions: 10 µM unless noted.
The next assay deals with HT29 colon. Conditions: 10 µM unless noted.
Another assay relates to SNB-75 CNS. As to conditions: 10 µM unless noted.
The next assay relates to SNB-19 CNS. Conditions: 10 µM unless noted.
Another assay concerns U251 CNS. Conditions: 10 µM unless noted.
A further assay deals with PC-3 prostate. Conditions: 10 µM unless noted.
Another assay concerns SK-MEL-5 melanoma. As to conditions: 10 µM unless noted.
In the next assay the test system is UACC-62 melanoma. As to conditions: 10 µM unless noted.
A further assay relates to SK-MEL-28 melanoma. Conditions: 10 µM.
The test system of a further assay is SK-MEL-2 melanoma. Conditions: 10 µM unless noted.
The test system of another assay is LOX IMVI melanoma. As to conditions: 10 µM unless noted.

Regarding `O=C(Nc1ccccc1O)c1ccc(-c2ccc(Cl)cc2Cl)o1`, the growth is 47.1% in the assay on K-562 leukemia; 71.4% in the assay on MALME-3M melanoma; 80.4% with MDA-MB-231 breast; 79.7% with RXF 393 renal; 77.1% in the assay on SF-268 CNS; 68.4% with SF-295 CNS. Also, the growth in the assay with SF-539 CNS is 115%; in the assay with UACC-257 melanoma, 106%; in the assay on M14 melanoma, 90%; in the assay with HCT-15 colon, 95.9%; with HT29 colon, 53.9%; in the assay with SNB-75 CNS it was 78.1%. The growth is 89.2% in the assay with SNB-19 CNS; 81.1% with U251 CNS; 71.7% in the assay with PC-3 prostate; 85.9% with SK-MEL-5 melanoma; 105% in the assay on UACC-62 melanoma; 98.6% in the assay with SK-MEL-28 melanoma. Further, the growth in the assay with SK-MEL-2 melanoma was 96.3%.

Consider `COc1cc2nc(-c3cccc4cccnc34)nc(NC3CCN(Cc4ccccc4)CC3)c2cc1OC`, for which the growth is -49.4% (active) with K-562 leukemia; -76.6% (active) in the assay on MALME-3M melanoma; -89.5% (active) in the assay on MDA-MB-231 breast; -79.8% (active) in the assay with RXF 393 renal; -68.8% (active) with SF-268 CNS; -87.2% (active) in the assay with SF-295 CNS. The growth was -86.6% (active) with SF-539 CNS; -62.4% (active) in the assay on UACC-257 melanoma; -80% (active) in the assay with M14 melanoma; -80.9% (active) in the assay with HCT-15 colon; -87.2% (active) with HT29 colon; -87.8% (active) in the assay on SNB-75 CNS. Further, the growth with SNB-19 CNS was -78.2% (active); in the assay with U251 CNS, -78.4% (active); in the assay on PC-3 prostate it was -84.4% (active); with SK-MEL-5 melanoma, -96.8% (active); in the assay on LOX IMVI melanoma, -82.3% (active); with SK-MEL-28 melanoma, -76.9% (active).

On to `COc1ccc(/C=C/C(=O)c2c(C)nc3ccccc3c2/C=C/c2ccccc2)cc1O`, for which the growth in the assay with K-562 leukemia was 20.9%; in the assay with MALME-3M melanoma, 86.3%; in the assay with MDA-MB-231 breast, 52.7%; with RXF 393 renal, 64.1%; with SF-268 CNS, 57.7%; in the assay with SF-295 CNS, 90.8%. Moreover, the growth with SF-539 CNS was 81.7%; in the assay with UACC-257 melanoma, 68.7%; with M14 melanoma, 15.9%; with HCT-15 colon, 39.1%; in the assay on HT29 colon, 71.6%; in the assay on SNB-75 CNS it was 24.9%. For the same molecule, the growth is 67.3% in the assay with SNB-19 CNS; 49% with U251 CNS; 58.4% in the assay with PC-3 prostate; 59.3% with SK-MEL-5 melanoma; 33% with LOX IMVI melanoma; 75.2% in the assay with SK-MEL-28 melanoma. Besides, the growth with SK-MEL-2 melanoma was 66.8%.

Turning to `O=C(Nc1ccc(Cl)cc1F)c1cc(I)ccc1O`, the growth in the assay on K-562 leukemia was 14.9%; in the assay on MALME-3M melanoma, -1.76% (active); in the assay with MDA-MB-231 breast, 52.8%; in the assay on RXF 393 renal it was 14.8%; with SF-268 CNS, 17.1%; with SF-295 CNS, 48.4%. Also, the growth was 16.4% with SF-539 CNS; 21.9% in the assay with UACC-257 melanoma; 27.9% in the assay on M14 melanoma; 25.4% with HCT-15 colon; 103% in the assay with HT29 colon; 16.5% with SNB-75 CNS. For the same molecule, the growth in the assay on SNB-19 CNS is 18.9%; in the assay with U251 CNS it was 9.91% (active); with PC-3 prostate, 44%; in the assay on UACC-62 melanoma, -1.26% (active); in the assay with LOX IMVI melanoma it was 19%; with SK-MEL-28 melanoma, 18.5%. The growth with SK-MEL-2 melanoma is -19.3% (active).

As for `O=NN(C(=O)NC1CCC(C(=O)O)CC1)C1CCC(C(=O)O)CC1` (stereo unspecified), the growth in the assay on K-562 leukemia is 95%; in the assay on MALME-3M melanoma, 104%; with MDA-MB-231 breast, 103%; in the assay with RXF 393 renal it was 106%; with SF-268 CNS it was 107%; in the assay with SF-295 CNS, 107%. In addition, the growth with SF-539 CNS was 103%; in the assay with UACC-257 melanoma it was 96.7%; in the assay with M14 melanoma, 104%; in the assay on HCT-15 colon, 96.3%; in the assay on HT29 colon, 108%; in the assay on SNB-75 CNS, 84.1%. The growth with SNB-19 CNS was 100%; in the assay on U251 CNS, 104%; with PC-3 prostate, 98.6%; in the assay on SK-MEL-5 melanoma it was 104%; in the assay on LOX IMVI melanoma, 99.3%; with SK-MEL-28 melanoma, 106%. In addition, in the assay on SK-MEL-2 melanoma, the growth was 122%.

`Cc1ccc2nc(NC(=O)CSC(=S)N3CCN(c4ccccc4)CC3)sc2c1`: the growth with K-562 leukemia was 95.7%; in the assay on MALME-3M melanoma it was 105%; in the assay on MDA-MB-231 breast it was 101%; with RXF 393 renal, 108%; with SF-268 CNS, 101%; in the assay with SF-295 CNS it was 104%. Also, the growth with SF-539 CNS is 104%; in the assay with UACC-257 melanoma, 108%; with M14 melanoma, 97.8%; in the assay on HCT-15 colon, 97%; in the assay on HT29 colon it was 96.6%; with SNB-75 CNS, 97.1%. Further, the growth in the assay on SNB-19 CNS is 96.9%; in the assay with U251 CNS it was 86.3%; in the assay on PC-3 prostate, 95.5%; in the assay with SK-MEL-5 melanoma, 95.4%; in the assay on LOX IMVI melanoma, -65% (active); with SK-MEL-28 melanoma it was 107%. Also, the growth in the assay on SK-MEL-2 melanoma is 96.1%.

As for `O=c1oc2ccc(-c3ccc(F)cc3F)cc2c(=O)n1-c1cccc(C(F)(F)F)c1`, the growth was 10.9% with K-562 leukemia; -24% (active) in the assay on MALME-3M melanoma; -16% (active) in the assay with MDA-MB-231 breast; -8.07% (active) in the assay with RXF 393 renal; 12.7% in the assay with SF-268 CNS; -0.824% (active) in the assay on SF-295 CNS. Further, the growth in the assay with SF-539 CNS was 9.91% (active); in the assay with UACC-257 melanoma, -14.2% (active); in the assay with M14 melanoma, 18.3%; with HCT-15 colon it was 13%; in the assay with HT29 colon it was 31.3%; with SNB-75 CNS it was -7.33% (active). Further, the growth in the assay with SNB-19 CNS was 14.4%; in the assay with U251 CNS, 4.94% (active); with PC-3 prostate, 3.58% (active); in the assay with SK-MEL-5 melanoma, -76.4% (active); in the assay with LOX IMVI melanoma, 25.7%; in the assay with SK-MEL-28 melanoma it was 25%. The growth in the assay on SK-MEL-2 melanoma was -15.9% (active).

On to `Cc1ccc(NC2=CC(=O)C(=O)c3ccccc32)c(C)c1`, for which the growth with K-562 leukemia was 61.3%; in the assay with MALME-3M melanoma, 62.5%; in the assay on MDA-MB-231 breast it was 49.5%; in the assay with RXF 393 renal, 85.5%; in the assay with SF-268 CNS it was 63.2%; in the assay on SF-295 CNS, 34.6%. Also, the growth is 48.8% in the assay on SF-539 CNS; 23.1% in the assay on UACC-257 melanoma; -15.5% (active) in the assay on M14 melanoma; 13.3% in the assay with HCT-15 colon; 48.4% in the assay on HT29 colon; 35.2% in the assay on SNB-75 CNS. Further, the growth is 28.1% with SNB-19 CNS; 33.3% with U251 CNS; 35.4% in the assay with PC-3 prostate; -97.3% (active) in the assay with SK-MEL-5 melanoma; -59.5% (active) with UACC-62 melanoma; -23.2% (active) in the assay on LOX IMVI melanoma. For the same molecule, the growth in the assay on SK-MEL-2 melanoma is 76.6%.
